Potency and outcome data for seven compounds are collected here from PubChem BioAssay (Tox21).

The nature of assay [1]: qHTS assay for small molecule agonists of the p53 signaling pathway (AID 651631; calls by dose curve; note: nearly all actives have a fitted effect of over 15% in size). The gist of the method: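 p53RE-bla HCT-116 cells; compounds 16 h, 37 °C; LiveBLAzer B/G FRET substrate 2 h RT; fluorescence intensity read-out, qHTS format.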
The nature of assay [2]: qHTS assay to test for compound auto fluorescence at 590 nm (red) in HepG2 cells (AID 720674). The procedure, abridged:
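Rose Bengal sodium served as the red fluorophore standard. HepG2 monolayers (overnight attachment, MEM with 10% FBS) were exposed to test compounds for 1 hr at 37 C and read at Ex 540/Em 590 nm.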

The nature of assay [3]: qHTS assay to test for compound auto fluorescence at 460 nm (blue) in HEK293 cells (AID 720678). The procedure, abridged:
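Measured: blue fluorescence (Ex 405/Em 460 nm) of compound-treated HEK293 cells, incubated overnight at 37C with 5% CO2 and scaled to triamterene equivalents.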

Assay [4] can be described thus: qHTS assay to test for compound auto fluorescence at 535 nm (green) in HEK293 cells (AID 720680).
Assay [5] can be described thus: qHTS assay to test for compound auto fluorescence at 590 nm (red) in HEK293 cell free culture (AID 720683). The gist of the method: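 Tox21 10K library compounds were pinned into cell-free DMEM with 10% FBS and fluorescence was read at excitation 540 nm. Activity is expressed as Rose Bengal sodium equivalency.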
Assay [6] has as its target Glucocorticoid receptor (Homo sapiens) (UniProt P04150). The assay is described as follows: qHTS assay to identify small molecule agonists of the glucocorticoid receptor (GR) signaling pathway (AID 720691; active = well fitted activation curve with a large enough effect in the signal ratio in the repeat runs, not every such curve was filed as active; the % refers to the signal ratio). The procedure, abridged:
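GR-bla HeLa cells carrying a GRE-driven beta-lactamase reporter, exposed to compounds for 18 h at 37 C. Reporter activation read as fluorescence after 2 h with LiveBLAzer B/G FRET substrate at room temperature.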

Assay [7] is described as follows: qHTS assay for identifying genotoxic compounds that show differential cytotoxicity against isogenic chicken DT40 cell lines with known DNA damage response pathways - wild type cell line (AID 743012). Note: nearly all actives have a fitted effect of over 60% in size. Note: potency is the fitted concentration of half-maximal effect. The procedure, abridged:
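Wild-type DT40 cells (300/well) exposed to compounds for 40 hours at 37 C/5% CO2. Viability read by CellTiter-Glo luminescence after 30 min at room temperature.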

Assay [8] can be described thus: qHTS assay for identifying genotoxic compounds that show differential cytotoxicity against isogenic chicken DT40 cell lines with known DNA damage response pathways - Rev3 mutant cell line (AID 743014). Note: nearly all actives have a fitted effect of over 55% in size.
The nature of assay [9]: qHTS assay for identifying genotoxic compounds that show differential cytotoxicity against isogenic chicken DT40 cell lines with known DNA damage response pathways - Rad54/Ku70 mutant cell line (AID 743015). Note: nearly all actives have a fitted effect of over 60% in size.
A short description of assay [10]: qHTS assay to identify small molecule antagonists of the thyroid receptor (TR) signaling pathway - cell viability counter screen (AID 743064). Note: nearly all actives have a fitted effect of over 50% in size. The gist of the method:
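GH3.TRE-Luc cells, 4 h pre-plating; cpd + T3 1 nM final; 37 °C 23.5 h; CellTiter-Fluor 30 min; fluorescence read.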

The nature of assay [11]: qHTS assay to identify small molecule antagonists of the thyroid receptor (TR) signaling pathway (AID 743065). Note: series mostly up to about 70 µM; nearly all actives have a fitted effect of over 55% in size. The procedure, abridged:
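GH3.TRE-Luc rat pituitary cells carrying two TR response elements driving luciferase were plated for 4 h, given compound plus 1 nM T3 (final), and incubated 23.5 h at 37 C. ONE-Glo luminescence measured reporter inhibition; CellTiter-Fluor fluorescence tracked cytotoxicity.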

Assay [12] deals with thyroid hormone receptor (rat, GH3 cells). The assay is described as follows: qHTS assay to identify small molecule agonists of the thyroid receptor (TR) signaling pathway (AID 743066; calls by dose curve).
In assay [13] the target is Estrogen receptor (Homo sapiens) (UniProt P03372). Put plainly: qHTS assay to identify small molecule agonists of the estrogen receptor alpha (ER-alpha) signaling pathway (AID 743075; calls by dose curve;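 note: HEK293 GripTite cells with ER-alpha and UAS-driven beta-lactamase reporter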).
Assay [14] in a line: qHTS assay to identify small molecule antagonists of the estrogen receptor alpha (ER-alpha) signaling pathway using the BG1 cell line (AID 743080; calls by dose curve;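 note: BG1 cells stimulated with 17beta-estradiol alongside compound; series mostly up to about 70 µM; nearly all actives have a fitted effect of over 25% in size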). The procedure, abridged:
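Quantitative HTS on the Tox21 10K library: BG1 cells with endogenous ER-alpha and ERE-luciferase reporter, 17beta-estradiol stimulation, 21.5 h compound exposure, luminescence endpoint with parallel fluorescence cytotoxicity counter-read.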

For assay [15], the target named is Peroxisome proliferator-activated receptor gamma (Homo sapiens) (UniProt P37231). Put plainly: qHTS assay to identify small molecule agonists of the peroxisome proliferator-activated receptor gamma (PPARg) signaling pathway (AID 743094; active = well fitted activation curve with a large enough effect in the signal ratio in the repeat runs, not every such curve was filed as active; the % refers to the signal ratio). The procedure, abridged: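 GeneBLAzer PPARg UAS-bla HEK293H cells were plated, rested 5 h, then exposed to compounds for 17 h at 37C. Beta-lactamase activity was read by LiveBLAzer B/G FRET substrate fluorescence after 1 h at room temperature.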

The target in assay [16] is Nuclear receptor subfamily 1 group I member 2 (Homo sapiens) (UniProt O75469). The assay is described as follows: Human pregnane X receptor (PXR) activation by small molecules, qHTS assay (AID 1346985). Note: nearly all actives have a fitted effect of over 40% in size. The gist of the method:
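DPX-2 cells (HepG2 co-transfected with a PXR response element and a CYP3A4-promoter luciferase construct) were seeded at 2,000 per well, rested 5 hr at 37C, then exposed to DMSO-dissolved compounds for 24 hr. Activation was read as luciferase luminescence.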

Assay [17] is described as follows: qHTS assay for small molecules that induce genotoxicity in human embryonic kidney cells expressing luciferase-tagged ATAD5 - cell viability (AID 651634; calls by dose curve; note: nearly all actives have a fitted effect of over 25% in size). The procedure, abridged: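 HEK293T cells carrying luciferase-tagged ATAD5, 2,000 cells/well, exposed to compound for 15.5 hr at 37C. Viability read as live-cell protease activity by CellTiter-Fluor fluorescence after 30 min at 37C.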

Assay [18] can be described thus: qHTS assay for small molecule disruptors of the mitochondrial membrane potential (AID 720635). The gist of the method:
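HepG2 cells (2,000/well) attached overnight at 37C, then took compound for 1 hr at 37C, 5% CO2. Mito-MPS dye was added for 30 min; fluorescence was read at 490/535 nm (monomers) and 540/590 nm (aggregates).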

The nature of assay [19]: qHTS assay to identify small molecule antagonists of the glucocorticoid receptor (GR) signaling pathway - cell viability counter screen (AID 720693). Note: nearly all actives have a fitted effect of over 55% in size.
A short description of assay [20]: qHTS assay to identify small molecule that activate the aryl hydrocarbon receptor (AhR) signaling pathway - cell viability counter screen (AID 743086).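 Note: HepG2 liver cells carrying the AhR DRE luciferase reporter; series mostly up to about 70 µM; nearly all actives have a fitted effect of over 45% in size.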 The procedure, abridged:
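HepG2-AhR-luc (HG2L7.5c1) cells, 4000/well, were preincubated 5 h at 37C, exposed to compound in qHTS format for 24 hr at 37C, then given CellTiter-Fluor for 30 min; viability was read as fluorescence in the reporter wells.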

SMILES strings stand for the structures. Records with an inconclusive call do not appear. Active and inactive are the calls of the source. Unless noted, calls come from the whole dose curve; as a rule, active = well fitted curve in the direction sought with a large enough effect in the repeat runs; inconclusive = weak or mixed curves; inactive = no such curve, though single readings can be large; an effect the other way counts as inactive or inconclusive.

Peroxisome proliferator-activated receptor gamma (Homo sapiens), sequence (P37231 whole entry, looked up): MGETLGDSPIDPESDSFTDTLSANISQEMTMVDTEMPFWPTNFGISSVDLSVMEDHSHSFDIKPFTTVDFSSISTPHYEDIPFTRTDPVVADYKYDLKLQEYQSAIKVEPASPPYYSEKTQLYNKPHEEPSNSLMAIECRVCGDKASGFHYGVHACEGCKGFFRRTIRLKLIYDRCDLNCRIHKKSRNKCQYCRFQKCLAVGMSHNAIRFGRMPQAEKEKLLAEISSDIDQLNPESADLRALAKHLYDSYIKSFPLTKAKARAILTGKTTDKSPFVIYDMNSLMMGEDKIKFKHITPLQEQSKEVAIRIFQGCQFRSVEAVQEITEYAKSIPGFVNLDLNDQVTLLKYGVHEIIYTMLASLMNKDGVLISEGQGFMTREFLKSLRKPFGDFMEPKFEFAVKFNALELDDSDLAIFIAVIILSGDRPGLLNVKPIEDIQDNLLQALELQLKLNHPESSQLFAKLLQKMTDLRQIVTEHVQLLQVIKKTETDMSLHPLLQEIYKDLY
Estrogen receptor (Homo sapiens), sequence (P03372 whole entry, looked up): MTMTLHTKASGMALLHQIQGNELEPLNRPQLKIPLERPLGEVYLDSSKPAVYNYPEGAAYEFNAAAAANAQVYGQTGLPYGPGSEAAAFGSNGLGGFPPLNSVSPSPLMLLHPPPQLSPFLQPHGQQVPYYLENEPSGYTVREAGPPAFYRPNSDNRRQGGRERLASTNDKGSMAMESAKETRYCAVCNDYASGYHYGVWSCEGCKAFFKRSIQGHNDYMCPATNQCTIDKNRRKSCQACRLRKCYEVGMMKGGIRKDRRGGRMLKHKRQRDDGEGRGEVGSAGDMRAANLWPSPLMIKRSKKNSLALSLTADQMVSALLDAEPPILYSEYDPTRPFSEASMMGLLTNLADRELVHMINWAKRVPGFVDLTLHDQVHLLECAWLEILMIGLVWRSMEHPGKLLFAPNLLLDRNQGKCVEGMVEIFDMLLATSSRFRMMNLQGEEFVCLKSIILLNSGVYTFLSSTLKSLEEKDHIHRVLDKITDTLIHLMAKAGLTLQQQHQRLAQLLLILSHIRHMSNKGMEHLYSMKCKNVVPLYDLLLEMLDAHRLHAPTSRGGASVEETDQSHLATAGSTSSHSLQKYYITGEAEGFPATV
Glucocorticoid receptor (Homo sapiens), sequence (P04150 whole entry, looked up): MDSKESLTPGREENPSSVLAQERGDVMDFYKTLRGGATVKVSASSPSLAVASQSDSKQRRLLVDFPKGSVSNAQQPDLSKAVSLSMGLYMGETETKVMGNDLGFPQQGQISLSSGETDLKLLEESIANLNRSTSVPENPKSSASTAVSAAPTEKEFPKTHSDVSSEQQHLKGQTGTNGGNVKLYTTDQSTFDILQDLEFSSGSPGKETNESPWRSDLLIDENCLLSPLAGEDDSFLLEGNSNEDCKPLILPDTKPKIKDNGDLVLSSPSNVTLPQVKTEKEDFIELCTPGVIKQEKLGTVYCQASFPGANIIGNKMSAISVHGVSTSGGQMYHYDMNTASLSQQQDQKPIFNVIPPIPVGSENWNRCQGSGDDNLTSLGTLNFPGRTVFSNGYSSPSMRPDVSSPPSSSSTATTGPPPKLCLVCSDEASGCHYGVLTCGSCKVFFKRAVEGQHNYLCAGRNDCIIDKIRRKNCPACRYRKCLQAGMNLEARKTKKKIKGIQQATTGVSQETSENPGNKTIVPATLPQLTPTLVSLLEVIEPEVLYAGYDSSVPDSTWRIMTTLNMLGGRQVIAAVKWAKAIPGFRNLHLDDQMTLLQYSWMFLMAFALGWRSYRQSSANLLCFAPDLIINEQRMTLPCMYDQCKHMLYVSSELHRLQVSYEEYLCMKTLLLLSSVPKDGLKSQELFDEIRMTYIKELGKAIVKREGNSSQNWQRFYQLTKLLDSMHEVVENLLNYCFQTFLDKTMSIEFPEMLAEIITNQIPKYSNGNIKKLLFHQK

Regarding `CC(=O)OC1CN2CCC1CC2` (stereo unspecified), the Potency entry in assay [1], in assay [3], in assay [4], in assay [6], in assay [7] and in [8] was “inactive” throughout. In addition, the Potency entry in assay [9], in [10], in assay [11], in assay [12], in [13] and in [14] was “inactive” in each case. In addition, the Potency result in assay [15] and in [16] was “inactive” in each case. The compound was classed as inactive in assay [2] and in [5].
As to `C[N+]1([O-])[C@@H]2CC[C@H]1CC(OC(=O)C(CO)c1ccccc1)C2` (stereo partly specified), the Potency entry in assay [17], in [18], in assay [4], in [6], in assay [19] and in [7] was “inactive” each time. Further, the Potency entry in [8], in [9], in [10], in assay [13], in assay [14] and in [15] was “inactive” in each case. Also, in assay [16], the Potency result is “inactive”. For the same compound, the call in [2] was inactive.
`O[C@H]1[C@H]2[C@H](O)CCCN2C[C@H]1O`: the Potency entry in [18], in assay [3], in assay [4], in assay [6], in assay [19] and in [7] was “inactive” in each case. Further, the Potency entry in assay [9], in assay [10], in assay [11], in assay [12], in [13] and in [14] was “inactive” each time. The Potency entry in assay [20], in assay [15] and in [16] was “inactive” in each case. The result in assay [2] and in assay [5] was inactive.
Turning to `CC(C)(O)[C@@H]1[C@H]2OC(=O)[C@@H]1[C@]1(O)C[C@H]3O[C@]34C(=O)O[C@H]2[C@]14C`, the Potency entry in assay [1], in assay [3], in assay [4], in assay [6], in [19] and in assay [7] was “inactive” throughout. In addition, the Potency entry in assay [8], in [9], in assay [10], in assay [11], in assay [12] and in assay [20] was “inactive” in each case. Further, the Potency result in assay [16] was “inactive”. The outcome in [2] and in assay [5] was inactive.
As for `C[C@@H]([C@H](O)c1ccccc1)N(C)C`, the Potency result in [1], in assay [17], in assay [3], in assay [4], in [6] and in [19] was “inactive” in each case. Moreover, the Potency result in [7], in assay [9], in assay [10], in [11], in assay [12] and in assay [13] was “inactive” each time. The Potency result in assay [14], in assay [20], in assay [15] and in [16] was “inactive” in each case. The result in [2] and in assay [5] was inactive.
Consider `O=C1CCCCC1CN1CCCCC1` (stereo unspecified), for which the Potency entry in [1], in assay [17], in assay [18], in [3], in assay [6] and in assay [19] was “inactive” throughout. Also, the Potency result in assay [10], in assay [11], in assay [12], in [13], in assay [14] and in assay [20] was “inactive” in each case. The Potency entry in assay [15] and in assay [16] was “inactive” in each case. The outcome in [2] and in [5] was inactive. Besides, the Potency in assay [7] is 23.7 µM (active).
Regarding `C=CCC1(C(C)CCC)C(=O)N=C(S)NC1=O` (stereo unspecified), the Potency entry in assay [1], in [17], in assay [18], in assay [3], in assay [4] and in [6] was “inactive” throughout. Also, the Potency entry in assay [19], in assay [7], in [8], in assay [9], in assay [10] and in assay [11] was “inactive” each time. Also, the Potency entry in assay [12], in [13], in assay [14], in assay [20] and in assay [15] was “inactive” in each case. The result in [2] and in [5] was inactive.
